From PubChem BioAssay (EPA / NIEHS)
Where “and” joins values, the source holds several entries; their conditions need not be identical. Identical values can stand only once. The source holds several records for some structures; these can differ, active in one and inactive in another. Calls of active or inactive are those of the source. The calls were made as follows: active = hit-call score of the fitted dose curve at least 0.9, where 1 is the maximum; inactive = score below 0.9.

Experiment: ATG_NF_kB_CIS: Attagene CIS-FACTORIAL HepG2 Assay for human Nuclear Factor Kappa B (NF-kB) (AID 2282991)
Conditions: HepG2 Attagene cis-factorial NF-kB reporter mRNA; actives raise or lower the signal
Protocol: ATG_CIS is a cell-based, multiplexed-readout assay that uses HepG2, a human liver cell line, with measurements taken at 24 hours after chemical dosing in a 24-well plate.ATG_NF_kB_CIS is one of 52 assay component(s) measured or calculated from the ATG_CIS assay. It is designed to make measurements of mRNA induction, a form of inducible reporter, as detected with fluorescence intensity signals by Reverse transcription polymerase chain reaction (RT-PCR) and Capillary electrophoresis technology.Data from the assay component ATG_NF_kB_CIS was analyzed into 1 assay endpoint. This assay endpoint, ATG_NF_kB_CIS, was analyzed with bidirectional fitting relative to DMSO as the negative control and baseline of activity. Using a type of inducible reporter, measures of mRNA for gain or loss-of-signal activity can be used to understand the reporter gene at the transcription factor-level as they relate to the gene NFKB1. Furthermore, this assay endpoint can be referred to as a primary readout, because this assay has produced multiple assay endpoints where this one serves a reporter gene function. To generalize the intended target to other relatable targets, this assay endpoint is annotated to the dna binding intended target family, where the subfamily is NF-kappa B.
Human liver HepG2 cells are transiently transfected with multiple reporter transcription units (MRTUs) in 6-well plates using FuGene 6 reagent (Roche; 3 ml FuGene/1 mg DNA). The MRTU constructs are regulated by a cis-regulating element (promoter). […] A major difference between the CIS and TRANS system is that in CIS activities of endogenous TFs are measured, whereas the TRANS assay evaluates changes in activities of exogenous, chimeric NR-Gal4 proteins. […] At the end of 24 hour incubation, total RNA was isolated using TriZol reagent (Invitrogen). The isolated RNA is then reverse-transcribed using oligo(dT) primer and Mo-MLV reverse transcriptase (Invitrogen) with DNAse I (Ambion) treatment for 30 min. The one-tenth of the produced cDNA was amplified by PCR using Taq DNA polymerase (Invitrogen) and two reporter sequence-specific primers. The PCR products were fluorescently labeled by primer extension with 6-arboxyfluorescein (6-FAM) 5'-labeled reporter sequence-specific primer (2 min at 95 C, 20 s at 68 C and 10 min at 72 C) and these products were digested with 5U of HpaI (New England Biolabs) for 2h at 37 C. The fragments were purified using Qiaquick PCR columns (Qiagen), analyzed on an ABI 3130xL genetic analyzer (Applied Biosystems) with peak positions identified by using a set of X-rhodamine (ROX)-labeled MapMarker1000 molecular weight standards (BioVentures). The raw capillary electrophoresis data was processed using Attagraph software (Attagene).

Compound	outcome	AC50
O=[N+]([O-])C(Br)(CO)CO	inactive	–
ClCCOCCCl	inactive	–
CCN(CC)N=O	inactive	–
Cc1cccc(N)c1N	inactive	–
COP(=S)(OC)SCN1C(=O)c2ccccc2C1=O	inactive	–
[O-][Cl+]O	inactive	–
Oc1ccccc1Cl	inactive	–
Nc1ccc(Oc2ccc(N)cc2)cc1	inactive	–
CC(C)(OOC(C)(C)c1ccccc1)c1ccccc1	inactive	–
c1ccc2c(c1)-c1cccc3cccc-2c13	inactive	–
Cc1cc(N=Nc2ccccc2C)ccc1N	inactive	–
Clc1ccccc1Cl	inactive	–
C1=Cc2cccc3cccc1c23	inactive	–
CCCCCOC(=O)c1ccccc1C(=O)OCCCCC	inactive	–
CC(C)(C)OOC(=O)c1ccccc1	inactive	–
CCC[CH2][Sn]([Cl])([CH2]CCC)[CH2]CCC	–	0.601 µM (active)
CCCCOC(=O)c1ccccc1C(=O)OCc1ccccc1	inactive	–
[As]#[In]	inactive	–
CN(C)[C@@H]1C(=O)C(C(N)=O)=C(O)[C@@]2(O)C(=O)C3=C(O)c4c(O)cccc4[C@@](C)(O)[C@H]3C[C@@H]12	inactive	–
Cc1ccc(N)cc1	inactive	–

Compound	outcome	AC50
O=C(Oc1ccc(Br)cc1)N1CCN2CCC1CC2	–	60.9 µM (active)
CCC(C)c1ccc(O)cc1 (stereo not given)	–	100 µM (active)
CCOC(=O)[C@]1(c2ccccc2)Oc2ccccc2[C@@H]1N	–	33 µM (active)
CC(O)CCO (stereo not given)	inactive	–
Cc1ccc(N=C=O)cc1N=C=O	inactive	–
Clc1ccc(C(c2ccc(Cl)cc2)C(Cl)(Cl)Cl)cc1	inactive	–
N#CC(Br)(Br)C(N)=O	–	157 µM (active)
C[C@]12C=CC3=C4CCC(=O)C=C4CC[C@H]3[C@@H]1CC[C@@H]2O	inactive	19.8 µM (active) and 70.6 µM (active) and 40.3 µM (active)
Oc1ccc2ccc3cccc4ccc1c2c34	inactive	–
c1ccc(NNc2ccccc2)cc1	inactive	–
CN(C)c1ccc(C(=O)c2ccc(N(C)C)cc2)cc1	inactive	–
Nc1ccc(Cc2ccc(N)cc2)cc1	inactive	–
CC(C)(C)C(O)(CCc1ccc(Cl)cc1)Cn1cncn1 (stereo not given)	inactive	–
ClC1=C(Cl)C2(Cl)C3C(Cl)C=CC3C1(Cl)C2(Cl)Cl (stereo not given)	–	100 µM (active)
CCCCC(CC)COC(=O)c1ccc(C(=O)OCC(CC)CCCC)c(C(=O)OCC(CC)CCCC)c1 (stereo not given)	inactive	–
CCCCCCCCOC(=O)c1ccc(C(=O)OCCCCCCCC)c(C(=O)OCCCCCCCC)c1	inactive	–
CCN(CC)CCO	inactive	–
Nc1ccc(Cl)cc1N	inactive	–
CO[C@@H]1[C@H](OC(=O)NC(=O)CCl)CC[C@]2(CO2)[C@H]1[C@@]1(C)O[C@@H]1CC=C(C)C	inactive	–
